The labels stand for the following.
B1: PhoQ; a variant is named by its letters at X, in order, P23837 (parent)
chain: MKKLLRLFFPLSLRVRFLLATAAVVLVLSLAYGMVALIGYSVSFDKTTFRLLRGESNLFYTLAKWENNKLHVELPENIDKQSPTMTLIYDENGQLLWAQRDVPWLMKMIQPDWLKSNGFHEIEADVNDTSLLLSGDHSIQQQLQEVREDDDDAEMTHSVAVNVYPATSRMPKLTIVVVDTIPVELKSSYMVWSWFIYVLSANLLLVIPLLWVAAWWSLRPIEALAKEVRELEEHNRELLNPATTRELTSLVRNLNRLLKSERERYDKYRTTLTDLTHSLKTPLXXLQXXLRSLRSEKMSVSDAEPVMLEQISRISQQIGYYLHRASMRGGTLLSRELHPVAPLLDNLTSALNKVYQRKGVNISLDISPEISFVGEQNDFVEVMGNVLDNACKYCLEFVEISARQTDEHLYIVVEDDGPGIPLSKREVIFDRGQRVDTLRPGQGVGLAVAREITEQYEGKIVAGESMLGGARMEVIFGRQHSAPKDE

Whole data set: some 140,000 sequences, median “enrichment ratio after two sorts for PhoP signalling” near 0, cut for the highest 2% near 11. The sample as a whole holds a higher share of the highest values than the screen did.

Variants of B1 are the subject of this assay. Kind of assay: enrichment ratio after two sorts for PhoP signalling (ratio (wild type AVST 3.29)); higher = more functional. Particulars: with PhoP (E. coli).
For FFGN, the enrichment ratio is no more than 0.25.

For the variant TTGN, the enrichment ratio amounted to 21.9.

Turning to TNRW, the enrichment ratio was no more than 0.25.

As for LWKV, the enrichment ratio was no more than 0.25.

For the variant IVDK, the enrichment ratio was no more than 0.25.

With EHTD, the enrichment ratio is no more than 0.25.

Take NKKA: the enrichment ratio was no more than 0.25.

Turning to MHGI, the enrichment ratio is no more than 0.25.

Take QKAH: the enrichment ratio was no more than 0.25.

In the case of KQVW, the enrichment ratio is no more than 0.25.

ECVR: the enrichment ratio is no more than 0.25.

Turning to KPPV, the enrichment ratio is no more than 0.25.

Turning to MAGN, the enrichment ratio came out at 13.5.

MEGN: the enrichment ratio came to 10.8.

For the variant MMGN, the enrichment ratio is no more than 0.25.

Turning to NAGN, the enrichment ratio is no more than 0.25.

As for MCGN, the enrichment ratio turned out to be 16.3.

Consider KAGN, for which the enrichment ratio is no more than 0.25.

Consider WWPI, for which the enrichment ratio was no more than 0.25.

As to DCFD, the enrichment ratio is no more than 0.25.

As for MKAA, the enrichment ratio was no more than 0.25.

In the case of MIAD, the enrichment ratio was no more than 0.25.

For MIAA, the enrichment ratio turned out to be 11.7.

For MIFA, the enrichment ratio was no more than 0.25.

Regarding MILQ, the enrichment ratio worked out at 14.

Turning to MIYF, the enrichment ratio came to 24.3.

MITA: the enrichment ratio is no more than 0.25.

Regarding MELQ, the enrichment ratio was 3.81.

For MTYF, the enrichment ratio came out at 7.02.

As to MDYF, the enrichment ratio was no more than 0.25.

Take MIYI: the enrichment ratio worked out at 24.3.

Regarding MIWI, the enrichment ratio came out at 3.74.

With KCES, the enrichment ratio is no more than 0.25.

In the case of FVYA, the enrichment ratio was no more than 0.25.

In the case of FGWI, the enrichment ratio was no more than 0.25.

LDYV: the enrichment ratio is no more than 0.25.

For the variant DLSC, the enrichment ratio is no more than 0.25.

IAQI: the enrichment ratio is no more than 0.25.

Turning to MIYH, the enrichment ratio came to 7.94.

Regarding MIHF, the enrichment ratio stood at 3.77.

For the variant MILA, the enrichment ratio turned out to be 1.31.

For the variant MIMF, the enrichment ratio was found to be 0.51.

On to MITH, for which the enrichment ratio is no more than 0.25.

Take MILY: the enrichment ratio came out at 0.599.

With MISK, the enrichment ratio is no more than 0.25.

As for MIFC, the enrichment ratio is no more than 0.25.

Take MISC: the enrichment ratio worked out at 23.

As to MIGH, the enrichment ratio was determined as 18.2.

MITI: the enrichment ratio was 14.6.

On to MIGF, for which the enrichment ratio came to 11.9.

Consider NIWL, for which the enrichment ratio is no more than 0.25.

WCMF: the enrichment ratio was no more than 0.25.

For the variant KFLW, the enrichment ratio was no more than 0.25.

On to SFFA, for which the enrichment ratio was no more than 0.25.

As for IEDQ, the enrichment ratio is no more than 0.25.

As to TAFY, the enrichment ratio came to 2.48.

For the variant RVSG, the enrichment ratio was no more than 0.25.

As for LAEY, the enrichment ratio was no more than 0.25.

On to GIVQ, for which the enrichment ratio turned out to be 2.03.

MSAQ: the enrichment ratio turned out to be 9.85.

For MITV, the enrichment ratio was found to be 17.2.

With MIMV, the enrichment ratio was no more than 0.25.

MIFT: the enrichment ratio is no more than 0.25.

As to MIAQ, the enrichment ratio was found to be 14.7.

Turning to MILT, the enrichment ratio was no more than 0.25.

MIAT: the enrichment ratio is 12.1.

As for MIWV, the enrichment ratio is no more than 0.25.

Turning to MFAQ, the enrichment ratio is no more than 0.25.

With HFIN, the enrichment ratio is no more than 0.25.

In the case of LDFC, the enrichment ratio is no more than 0.25.

Take MDHH: the enrichment ratio was no more than 0.25.

With PDDC, the enrichment ratio was no more than 0.25.

On to IFMI, for which the enrichment ratio is no more than 0.25.

With WEFI, the enrichment ratio is no more than 0.25.

Take STNC: the enrichment ratio is no more than 0.25.

Regarding THNC, the enrichment ratio worked out at 11.9.

As for NHNC, the enrichment ratio was no more than 0.25.

Consider TCNC, for which the enrichment ratio turned out to be 14.3.

With SHNC, the enrichment ratio was determined as 0.752.

Regarding NGNC, the enrichment ratio is no more than 0.25.

With KCNC, the enrichment ratio was no more than 0.25.

As for SLNC, the enrichment ratio was no more than 0.25.

On to TGNC, for which the enrichment ratio came out at 61.8.

For the variant KSNC, the enrichment ratio was no more than 0.25.

For the variant SNNC, the enrichment ratio was 18.6.

As to RGNC, the enrichment ratio was no more than 0.25.

Consider SIFT, for which the enrichment ratio is no more than 0.25.

Take PGDY: the enrichment ratio was no more than 0.25.

For QRCP, the enrichment ratio is no more than 0.25.

Take NMAF: the enrichment ratio is no more than 0.25.

For QMGQ, the enrichment ratio was no more than 0.25.

Turning to QVAS, the enrichment ratio is no more than 0.25.

Turning to SKNA, the enrichment ratio was no more than 0.25.

DLFK: the enrichment ratio was no more than 0.25.

With DATT, the enrichment ratio is no more than 0.25.

Regarding SHNF, the enrichment ratio was found to be 9.74.

For the variant YCNQ, the enrichment ratio is no more than 0.25.

Turning to THNQ, the enrichment ratio was 30.9.

As for KDNC, the enrichment ratio was no more than 0.25.

On to TANC, for which the enrichment ratio came to 12.1.

KANC: the enrichment ratio was no more than 0.25.

With SHNQ, the enrichment ratio was 0.892.

On to TFNC, for which the enrichment ratio came out at 2.85.

Turning to TFNQ, the enrichment ratio was found to be 13.4.

FDNC: the enrichment ratio is no more than 0.25.

For IANC, the enrichment ratio was no more than 0.25.

Regarding NHNQ, the enrichment ratio is no more than 0.25.

Take TDNC: the enrichment ratio is 13.4.

Take TNPA: the enrichment ratio was no more than 0.25.

As for VGFR, the enrichment ratio was no more than 0.25.

Consider YITS, for which the enrichment ratio worked out at 0.602.

For ECNN, the enrichment ratio was no more than 0.25.

KVKT: the enrichment ratio is no more than 0.25.

As for GNYR, the enrichment ratio was no more than 0.25.

Turning to DIML, the enrichment ratio is no more than 0.25.

Take AHSL: the enrichment ratio stood at 0.581.

Turning to MESL, the enrichment ratio was 13.9.

Take AQSL: the enrichment ratio is 7.47.

Turning to NESL, the enrichment ratio is no more than 0.25.

In the case of MMSL, the enrichment ratio is 6.66.

Consider MDSL, for which the enrichment ratio was no more than 0.25.

In the case of AESL, the enrichment ratio came out at 11.7.

Consider TESL, for which the enrichment ratio was determined as 12.5.

For QESL, the enrichment ratio was determined as 0.967.

Consider RWWS, for which the enrichment ratio is no more than 0.25.

As for RAAP, the enrichment ratio was no more than 0.25.

Consider FFQI, for which the enrichment ratio was no more than 0.25.

NMFS: the enrichment ratio was no more than 0.25.

As for AIQP, the enrichment ratio is no more than 0.25.

Take ERDH: the enrichment ratio is no more than 0.25.

For the variant TVNI, the enrichment ratio is 12.6.

For TVNS, the enrichment ratio is 18.9.

Turning to PVNI, the enrichment ratio was no more than 0.25.

TVNY: the enrichment ratio is no more than 0.25.

In the case of TVNW, the enrichment ratio was no more than 0.25.

On to FVNS, for which the enrichment ratio is no more than 0.25.

In the case of WILF, the enrichment ratio was no more than 0.25.

As to MDWW, the enrichment ratio was no more than 0.25.

On to ACPI, for which the enrichment ratio was found to be 9.4.

Turning to RIAV, the enrichment ratio is no more than 0.25.

As for HQNT, the enrichment ratio was no more than 0.25.

With IGGC, the enrichment ratio is no more than 0.25.

In the case of SHCG, the enrichment ratio stood at 16.6.

Regarding THCG, the enrichment ratio came out at 5.77.

Regarding THMG, the enrichment ratio worked out at 2.89.

For the variant SHMW, the enrichment ratio worked out at 0.684.

In the case of SHVG, the enrichment ratio is no more than 0.25.

Turning to SHMG, the enrichment ratio came out at 17.8.

On to REDG, for which the enrichment ratio is no more than 0.25.

Take WCII: the enrichment ratio is no more than 0.25.

Consider ENIH, for which the enrichment ratio is no more than 0.25.

On to MRCK, for which the enrichment ratio was no more than 0.25.

MGLF: the enrichment ratio came to 2.83.

Source of the values: a collection of fitness landscapes (doi:10.1126/science.1257360).
